Measurements taken from ChEMBL document CHEMBL1961873, “Compounds: GSK PKIS; Assays: Nanosyn kinase panel” (2012).

Key:
[1] = molecular target: High affinity nerve growth factor receptor (Homo sapiens) (UniProt P04629); conditions: at 1 µM;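 note: each value is the mean percent inhibition of TRKA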
[2] = molecular target: BDNF/NT-3 growth factors receptor (Homo sapiens) (UniProt Q16620); conditions: at 0.1 µM
[3] = molecular target: BDNF/NT-3 growth factors receptor (Homo sapiens) (UniProt Q16620); conditions: at 1 µM
[4] = molecular target: NT-3 growth factor receptor (Homo sapiens) (UniProt Q16288); conditions: at 0.1 µM
Sequence of NT-3 growth factor receptor (Homo sapiens) (Q16288 32-839 limits assumed): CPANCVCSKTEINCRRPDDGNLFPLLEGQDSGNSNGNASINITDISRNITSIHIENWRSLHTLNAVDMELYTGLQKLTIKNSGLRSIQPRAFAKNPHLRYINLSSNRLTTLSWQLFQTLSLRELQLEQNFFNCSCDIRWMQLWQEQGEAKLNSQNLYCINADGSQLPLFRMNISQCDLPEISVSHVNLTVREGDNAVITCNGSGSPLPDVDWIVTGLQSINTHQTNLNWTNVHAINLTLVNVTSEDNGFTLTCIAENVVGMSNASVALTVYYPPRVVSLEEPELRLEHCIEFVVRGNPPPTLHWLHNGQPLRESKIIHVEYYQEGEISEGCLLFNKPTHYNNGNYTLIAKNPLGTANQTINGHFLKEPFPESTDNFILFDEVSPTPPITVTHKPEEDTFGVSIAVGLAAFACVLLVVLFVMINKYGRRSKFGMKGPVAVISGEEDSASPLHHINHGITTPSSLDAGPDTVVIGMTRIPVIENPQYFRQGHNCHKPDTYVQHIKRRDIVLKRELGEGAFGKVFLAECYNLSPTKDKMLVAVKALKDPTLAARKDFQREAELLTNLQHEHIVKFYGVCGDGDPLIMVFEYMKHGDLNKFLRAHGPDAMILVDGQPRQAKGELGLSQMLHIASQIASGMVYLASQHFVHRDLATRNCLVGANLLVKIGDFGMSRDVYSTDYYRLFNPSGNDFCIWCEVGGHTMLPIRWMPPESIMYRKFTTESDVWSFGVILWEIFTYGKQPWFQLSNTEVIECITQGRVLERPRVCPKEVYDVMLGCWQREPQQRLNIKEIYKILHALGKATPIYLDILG

[5] = molecular target: NT-3 growth factor receptor (Homo sapiens) (UniProt Q16288); conditions: at 1 µM
[6] = molecular target: T1, Tyrosine-protein kinase TXK (Homo sapiens) (UniProt P42681); conditions: at 0.1 µM
T1 sequence (whole entry): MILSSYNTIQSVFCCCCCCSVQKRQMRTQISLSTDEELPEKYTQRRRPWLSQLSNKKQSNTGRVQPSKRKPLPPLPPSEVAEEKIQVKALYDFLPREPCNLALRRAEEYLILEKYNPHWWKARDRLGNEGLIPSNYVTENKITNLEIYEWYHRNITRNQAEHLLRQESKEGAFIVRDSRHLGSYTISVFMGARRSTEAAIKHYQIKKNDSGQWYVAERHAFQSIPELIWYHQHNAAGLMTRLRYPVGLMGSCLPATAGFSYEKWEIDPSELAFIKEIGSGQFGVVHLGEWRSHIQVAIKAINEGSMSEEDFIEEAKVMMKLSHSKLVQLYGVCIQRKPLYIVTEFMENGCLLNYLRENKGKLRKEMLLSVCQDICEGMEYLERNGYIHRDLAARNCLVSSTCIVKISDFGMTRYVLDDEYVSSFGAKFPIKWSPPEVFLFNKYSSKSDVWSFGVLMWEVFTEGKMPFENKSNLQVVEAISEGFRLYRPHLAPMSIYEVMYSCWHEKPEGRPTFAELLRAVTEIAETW

[7] = molecular target: T1, Tyrosine-protein kinase TXK (Homo sapiens); conditions: at 1 µM
[8] = molecular target: Non-receptor tyrosine-protein kinase TYK2 (Homo sapiens) (UniProt P29597); conditions: at 0.1 µM;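 note: each value is a mean of the inhibition readings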
Sequence of Non-receptor tyrosine-protein kinase TYK2 (Homo sapiens) (P29597 whole entry): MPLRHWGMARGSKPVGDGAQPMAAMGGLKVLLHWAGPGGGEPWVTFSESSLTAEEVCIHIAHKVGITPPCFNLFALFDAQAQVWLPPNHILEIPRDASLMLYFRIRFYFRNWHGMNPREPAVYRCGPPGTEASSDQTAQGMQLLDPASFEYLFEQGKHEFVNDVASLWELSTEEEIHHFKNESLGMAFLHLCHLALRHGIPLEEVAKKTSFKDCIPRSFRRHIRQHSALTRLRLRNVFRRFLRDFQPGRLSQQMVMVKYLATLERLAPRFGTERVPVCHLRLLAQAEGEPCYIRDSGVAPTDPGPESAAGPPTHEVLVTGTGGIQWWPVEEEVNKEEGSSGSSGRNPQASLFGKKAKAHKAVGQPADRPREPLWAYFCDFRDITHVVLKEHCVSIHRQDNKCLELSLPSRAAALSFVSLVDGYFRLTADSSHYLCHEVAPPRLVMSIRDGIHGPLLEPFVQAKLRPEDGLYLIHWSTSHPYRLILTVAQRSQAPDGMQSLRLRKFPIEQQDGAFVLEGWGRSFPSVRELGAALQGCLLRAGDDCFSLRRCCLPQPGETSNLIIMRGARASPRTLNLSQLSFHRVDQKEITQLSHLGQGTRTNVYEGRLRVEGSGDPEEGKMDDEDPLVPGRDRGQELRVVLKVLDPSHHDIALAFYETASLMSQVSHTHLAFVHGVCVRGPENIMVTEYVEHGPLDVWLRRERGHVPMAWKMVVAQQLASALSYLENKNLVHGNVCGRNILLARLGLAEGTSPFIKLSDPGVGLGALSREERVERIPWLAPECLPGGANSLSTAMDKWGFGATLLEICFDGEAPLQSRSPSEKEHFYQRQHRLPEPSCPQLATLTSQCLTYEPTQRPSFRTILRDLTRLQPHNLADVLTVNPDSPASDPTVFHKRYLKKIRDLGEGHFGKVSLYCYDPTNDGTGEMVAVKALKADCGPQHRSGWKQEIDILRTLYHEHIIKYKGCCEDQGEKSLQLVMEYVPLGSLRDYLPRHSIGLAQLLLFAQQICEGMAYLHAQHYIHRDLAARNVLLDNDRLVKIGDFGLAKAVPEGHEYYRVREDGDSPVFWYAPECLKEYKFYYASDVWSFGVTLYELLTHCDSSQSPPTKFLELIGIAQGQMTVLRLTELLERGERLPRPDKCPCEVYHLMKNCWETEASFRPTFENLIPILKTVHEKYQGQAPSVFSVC

[9] = molecular target: T2, Dual specificity protein kinase TTK (Homo sapiens) (UniProt P33981); conditions: at 1 µM;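 note: reported figures are mean TTK inhibition at 1 µM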
T2 sequence (whole entry): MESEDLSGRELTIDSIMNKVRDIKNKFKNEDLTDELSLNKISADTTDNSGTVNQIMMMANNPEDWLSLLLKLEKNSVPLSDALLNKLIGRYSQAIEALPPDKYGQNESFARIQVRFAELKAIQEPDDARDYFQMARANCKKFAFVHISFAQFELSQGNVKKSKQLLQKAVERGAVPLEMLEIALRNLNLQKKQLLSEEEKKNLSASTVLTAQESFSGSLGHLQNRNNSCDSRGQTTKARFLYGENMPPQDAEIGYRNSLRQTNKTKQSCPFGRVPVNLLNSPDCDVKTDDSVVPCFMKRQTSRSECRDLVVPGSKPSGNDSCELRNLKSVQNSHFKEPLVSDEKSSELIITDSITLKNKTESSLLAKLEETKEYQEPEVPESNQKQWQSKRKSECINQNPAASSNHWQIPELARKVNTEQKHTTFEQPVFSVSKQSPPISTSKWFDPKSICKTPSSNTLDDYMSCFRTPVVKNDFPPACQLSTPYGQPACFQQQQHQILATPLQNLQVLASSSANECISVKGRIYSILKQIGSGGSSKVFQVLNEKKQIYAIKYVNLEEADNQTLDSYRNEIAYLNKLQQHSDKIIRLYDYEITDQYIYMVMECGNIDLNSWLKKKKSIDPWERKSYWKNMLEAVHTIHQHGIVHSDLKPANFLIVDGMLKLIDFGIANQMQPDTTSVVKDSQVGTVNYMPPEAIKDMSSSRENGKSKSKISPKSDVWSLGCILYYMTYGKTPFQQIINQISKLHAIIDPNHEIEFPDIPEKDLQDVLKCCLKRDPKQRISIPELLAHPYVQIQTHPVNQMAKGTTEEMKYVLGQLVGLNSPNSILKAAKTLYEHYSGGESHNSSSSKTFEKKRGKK

[10] = molecular target: T3, Aurora kinase A (Homo sapiens) (UniProt O14965); conditions: at 0.1 µM;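 note: each reported value is a mean percent inhibition of Aurora-A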
T3 sequence (whole entry): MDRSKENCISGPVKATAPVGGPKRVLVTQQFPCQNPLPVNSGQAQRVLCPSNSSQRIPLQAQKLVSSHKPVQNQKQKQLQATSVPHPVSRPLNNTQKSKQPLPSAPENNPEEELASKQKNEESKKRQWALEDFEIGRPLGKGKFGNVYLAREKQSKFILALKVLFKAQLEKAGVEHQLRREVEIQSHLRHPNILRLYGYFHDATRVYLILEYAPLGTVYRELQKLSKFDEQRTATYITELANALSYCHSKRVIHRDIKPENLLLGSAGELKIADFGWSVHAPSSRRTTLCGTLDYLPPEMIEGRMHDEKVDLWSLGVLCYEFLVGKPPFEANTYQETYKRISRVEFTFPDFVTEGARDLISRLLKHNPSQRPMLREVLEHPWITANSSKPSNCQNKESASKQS

Sequence of High affinity nerve growth factor receptor (Homo sapiens) (P04629 33-796 limits assumed): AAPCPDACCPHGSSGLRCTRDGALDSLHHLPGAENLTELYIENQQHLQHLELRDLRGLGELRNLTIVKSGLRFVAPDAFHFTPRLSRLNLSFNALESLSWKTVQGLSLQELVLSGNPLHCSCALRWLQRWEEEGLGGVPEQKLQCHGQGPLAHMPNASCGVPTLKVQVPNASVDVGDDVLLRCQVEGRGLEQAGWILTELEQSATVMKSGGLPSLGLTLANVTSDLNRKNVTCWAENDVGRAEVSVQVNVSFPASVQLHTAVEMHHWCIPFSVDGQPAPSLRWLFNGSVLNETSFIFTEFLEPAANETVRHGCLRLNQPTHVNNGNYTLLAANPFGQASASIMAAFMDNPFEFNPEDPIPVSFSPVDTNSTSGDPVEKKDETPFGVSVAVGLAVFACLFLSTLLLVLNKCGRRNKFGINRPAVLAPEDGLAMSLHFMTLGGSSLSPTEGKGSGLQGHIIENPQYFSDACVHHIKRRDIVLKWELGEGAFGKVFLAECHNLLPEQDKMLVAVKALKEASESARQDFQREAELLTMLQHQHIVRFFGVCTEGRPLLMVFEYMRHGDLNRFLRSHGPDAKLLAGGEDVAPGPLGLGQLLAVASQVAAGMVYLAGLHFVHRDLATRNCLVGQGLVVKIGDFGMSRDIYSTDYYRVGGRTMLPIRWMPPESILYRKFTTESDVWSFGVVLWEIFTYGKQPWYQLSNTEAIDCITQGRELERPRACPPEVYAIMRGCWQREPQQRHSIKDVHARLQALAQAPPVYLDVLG
Sequence of BDNF/NT-3 growth factors receptor (Homo sapiens) (Q16620 32-822 limits assumed): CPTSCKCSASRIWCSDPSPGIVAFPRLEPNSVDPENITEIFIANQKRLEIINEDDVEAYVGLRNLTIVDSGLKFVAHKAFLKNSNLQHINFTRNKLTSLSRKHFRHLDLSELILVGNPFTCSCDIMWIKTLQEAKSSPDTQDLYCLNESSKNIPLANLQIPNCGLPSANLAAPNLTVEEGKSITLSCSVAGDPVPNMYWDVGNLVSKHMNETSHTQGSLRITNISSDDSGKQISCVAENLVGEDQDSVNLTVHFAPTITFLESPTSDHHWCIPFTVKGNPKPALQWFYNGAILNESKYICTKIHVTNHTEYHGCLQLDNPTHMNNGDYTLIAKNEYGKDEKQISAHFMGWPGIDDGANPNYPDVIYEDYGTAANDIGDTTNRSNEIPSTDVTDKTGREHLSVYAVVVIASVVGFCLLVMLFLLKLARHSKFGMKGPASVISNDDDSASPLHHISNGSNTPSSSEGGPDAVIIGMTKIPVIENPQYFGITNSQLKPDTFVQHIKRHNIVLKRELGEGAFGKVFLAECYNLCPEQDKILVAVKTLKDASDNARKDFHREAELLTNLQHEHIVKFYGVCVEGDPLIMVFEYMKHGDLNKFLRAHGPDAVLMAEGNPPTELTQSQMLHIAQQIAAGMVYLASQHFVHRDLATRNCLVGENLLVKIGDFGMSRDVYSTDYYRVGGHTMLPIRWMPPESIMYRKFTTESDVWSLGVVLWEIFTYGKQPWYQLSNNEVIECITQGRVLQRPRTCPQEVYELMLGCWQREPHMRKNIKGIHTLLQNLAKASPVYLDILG

Row | SMILES | inhibition [1] [%] | inhibition [2] [%] | inhibition [3] [%] | inhibition [4] [%] | inhibition [5] [%] | inhibition [6] [%] | inhibition [7] [%] | inhibition [8] [%] | inhibition [9] [%] | inhibition [10] [%]
1 | NS(=O)(=O)c1ccc(-c2ccc3c(NC(=O)C4CC4)n[nH]c3c2)cc1 | 0.03 | 0.8 | 5.39 | 2.06 | 9.04 | 3.28 | 4.88 | -5.6 | 7.86 | 3.44
2 | CCn1c(-c2nonc2N)nc2c(C#CCN)ncc(OCCCN)c21 | -4.23 | -0.67 | -1.3 | 0.15 | 2.14 | -1.46 | -3.71 | 5.99 | -3.71 | -1.21
3 | NC(=O)c1sc(-n2cnc3cc(C(F)(F)F)ccc32)cc1OCc1ccccc1Br | -0.05 | 3 | 1.49 | 1.41 | 2.25 | 1.4 | 3.45 | 0.53 | 3.54 | 1.18
4 | NS(=O)(=O)c1ccc(N/C=C2\C(=O)Nc3ccc4ncsc4c32)cc1 | 51.3 | 19.1 | 65.9 | 21.6 | 66.9 | -0.44 | 10.8 | 1.37 | 62.4 | 30
5 | COc1cc2c(cc1Nc1nc(Nc3ccsc3C(N)=O)c3cc[nH]c3n1)N(C(=O)CN(C)C)CCC2 | – | -0.6 | 3.59 | -1.52 | 3.92 | -2.39 | -1.59 | -8.98 | 36.4 | 2.03
6 | Cc1cc(-c2ccco2)cc(C)c1/C=C/c1cncc(-c2nn[nH]n2)c1 | -4.92 | -0.9 | 4.36 | -0.6 | 5.53 | -0.29 | 4.01 | 0.06 | 4.48 | 3.01
7 | COc1cccc(-n2ncc3c(N/N=C/c4ccncc4)ncnc32)c1 | 12.8 | 7.74 | 37.6 | 8.44 | 36.9 | 4.8 | 18.6 | -2.74 | 18.5 | 12.1
8 | CCn1c(-c2nonc2N)nc2c(C#CC(C)(C)O)ncc(OC[C@@H]3CCCN3)c21 | -3.52 | -0.66 | 0.79 | 1.15 | -0.37 | -0.98 | 1.67 | -0.97 | 4.1 | 3.07
9 | COc1cc(C=NNc2ncnc3c2cnn3Cc2ccccc2)ccc1O | 2.96 | 0.74 | 23.4 | 0.17 | 14 | 1.55 | 19.6 | 3.47 | 3.09 | 2.88
10 | CCn1c(-c2nonc2N)nc2c(C#CC(C)(C)O)ncc(OCC3CCNCC3)c21 | 2.62 | 3.08 | 1.98 | 3.15 | 3.69 | -1.16 | -1.53 | -1.24 | 11.4 | -1.94
11 | COc1cccc(COc2cc(-n3cnc4ccccc43)sc2C(N)=O)c1 | -7.54 | -0.03 | -0.8 | -2.79 | -1.55 | -1.73 | 2.43 | -1.93 | 4.76 | 2.16
12 | Fc1ccc(-c2ncn(C3CCNCC3)c2-c2ccnc(Oc3ccccc3)n2)cc1 | 1.69 | 1.68 | 2.74 | 1.74 | 1.25 | -5.33 | -2.78 | -1.8 | 6.14 | -3.42
13 | Nc1nonc1-c1nc2cnccc2n1C1CCCCC1 | -1.13 | -1.42 | -0.84 | -0.5 | 0.67 | -1.24 | -0.03 | 4.5 | 4.51 | -0.63
14 | CCn1c(-c2nonc2N)nc2c(C#CC(C)(C)O)nc(O[C@@H](CN)c3ccccc3)cc21 | 0.16 | -1.86 | 1.16 | -1.62 | 0.7 | 2.06 | 2.31 | 2.96 | 8.72 | 0.22
